{"source": "PubChem BioAssay AID504834", "about": "(National Center for Advancing Translational Sciences (NCATS), 2011)", "note": "About 22,000 (6.9%) of roughly 320,000 compounds were called active. Roughly 27% stayed inconclusive and do not appear here. Shown is part of a subset that was picked to be rich in actives. A number with no mark means an inactive call. The call rests on the fitted dose curve; in most records, active means well fitted inhibition curve with a large enough effect; inconclusive means small, poorly fitted or top-dose-only effect, or another doubt; inactive means no such curve, though single readings can be large or run the other way. On the % scale 0 is the no-effect control and ±100 the full control effect; potency means the concentration at half of the fitted maximal effect."}
{"assay": "Primary qHTS for delayed death inhibitors of the malarial parasite plastid, 96 hour incubation", "settings": "P. falciparum luciferase reporter growth; series mostly up to 28.7 µM; activity change, negative = inhibition: at the top concentration", "in_short": "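Delayed-death screen, second-generation endpoint: infected erythrocytes, 2% hematocrit, 0.05% parasitemia final; 96 hours at 37 C, 5% CO2; luciferase detection reagent; luminescence decrease equals reduced growth.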", "units": {"activity change, negative = inhibition": "%"}}
{"smiles": "COc1cc([N+](=O)[O-])cc([N+](=O)[O-])c1NC(=O)N1CCOCC1", "activity change, negative = inhibition": -1.21}
{"smiles": "Cc1cc(=O)[nH]c(N/N=C/c2ccc3c(c2)OCCO3)n1", "activity change, negative = inhibition": 78.7}
{"smiles": "Cc1csc2nc(O)c(C(=O)NCCN3CCOCC3)c(=O)n12", "activity change, negative = inhibition": 12}
{"smiles": "O=C(CSc1nnnn1-c1ccc2c(c1)CCC2)Nc1ccc2c(c1)OCCO2", "Potency": "10.4 µM (active)"}
{"smiles": "O=C(NCc1ccc2c(c1)OCO2)c1sccc1Br", "activity change, negative = inhibition": 23.1}
{"smiles": "O=C(NCC1CCCO1)/C(=C/c1ccc(Cl)cc1)NC(=O)c1ccccc1", "note": "(configuration not stated)", "activity change, negative = inhibition": -28.1}
{"smiles": "CC(C)(c1ccccc1)c1ccc(OCCN2CCCC2)cc1", "activity change, negative = inhibition": 109}
{"smiles": "COc1ccc(-n2ncc3c2CC(C)(C)CC3NC(=O)CCc2c(C)nn(C)c2C)cc1", "note": "(configuration not stated)", "Potency": "10.4 µM (active)"}
{"smiles": "Cc1ccc(-n2c(-c3ccc(Cl)cc3)n[nH]c2=S)cc1", "activity change, negative = inhibition": -1.55}
{"smiles": "COCCN1CCn2c(nc3cc(NS(C)(=O)=O)ccc32)C1", "activity change, negative = inhibition": 46.5}
{"smiles": "O=C(c1ccc2c(c1)OCO2)N1CCN(C(=O)c2ccco2)CC1", "activity change, negative = inhibition": 29}
{"smiles": "C=CCn1c(SCCOc2ccc(OC)cc2)nnc1C(NC(=O)c1ccc(OC)cc1)C(C)C", "note": "(configuration not stated)", "Potency": "10.4 µM (active)"}
{"smiles": "CC1CCCN(C(=O)CN2C(=O)c3ccccc3S2(=O)=O)C1", "note": "(configuration not stated)", "activity change, negative = inhibition": 309}
{"smiles": "O=C(N/N=C/c1cccnc1)c1ccc(NC(=O)c2ccc(F)cc2)cc1", "activity change, negative = inhibition": 9.05}
{"smiles": "COc1cc2ccccc2cc1C(=O)Nc1ccc(N2CCOCC2)cc1", "activity change, negative = inhibition": 73.9}
{"smiles": "CCOC(=O)c1c(C)[nH]c(C(=O)OCC(=O)N2CCCC2=O)c1C", "activity change, negative = inhibition": 7.24}
{"smiles": "CC(=O)NS(=O)(=O)c1ccc(NC(=O)/C=C/c2ccccc2Cl)cc1", "activity change, negative = inhibition": 2.7}
{"smiles": "CCCN1CCN(CCCNC(=O)CN2C(=O)COc3ccccc32)CC1", "activity change, negative = inhibition": 4.84}
{"smiles": "Cc1ccc(OCC(=O)Nc2ccc(N3CCN(C(=O)c4ccco4)CC3)cc2)c(C)c1", "activity change, negative = inhibition": 124}
{"smiles": "NS(=O)(=O)c1ccc(NC(=S)NC(=O)c2cccnc2)cc1", "activity change, negative = inhibition": 31.3}
{"smiles": "Cc1c(C(=O)N(C)CCc2cnn(C)c2)oc2c(F)cccc12", "activity change, negative = inhibition": 18.4}
{"smiles": "CCCCCC(O)(CCN1CCCCC1)c1ccccc1", "note": "(configuration not stated)", "activity change, negative = inhibition": 7.41}
{"smiles": "Cc1cc(=O)n2[nH]c(-c3cccc(Cl)c3)cc2n1", "activity change, negative = inhibition": -30.1}
{"smiles": "CCC(C)C(=O)Nc1ccccc1N1CCN(c2ccc(F)cc2)CC1", "note": "(configuration not stated)", "activity change, negative = inhibition": 14.6}
{"smiles": "CCC(C)[C@H]1COCCS(=O)(=O)N1Cc1ccc(C)cc1", "note": "(some centres not stated)", "activity change, negative = inhibition": 84.1}
{"smiles": "COC(=O)c1cn(CC(=O)NCc2cccs2)c2ccccc12", "Potency": "13.1 µM (active)"}
{"smiles": "Cc1cnc(C)c(N2CCN(C(=O)C3CCC(=O)N(CCc4cccc(F)c4)C3)CC2)n1", "note": "(configuration not stated)", "Potency": "14.7 µM (active)"}
{"smiles": "CC(=O)Oc1ccc2c(c1)C(=O)c1ccccc1C2=O", "activity change, negative = inhibition": 55.8}
{"smiles": "CC(CN1CCCCC1)c1ccccc1", "note": "(configuration not stated)", "activity change, negative = inhibition": 8.4}
{"smiles": "Cn1c(CNC(=O)c2ccco2)nnc1SCC(=O)N1CCN(c2ccccc2)CC1", "activity change, negative = inhibition": -1.11}
{"smiles": "CS(=O)(=O)N(CC(=O)N1CCCC1)Cc1ccccc1", "activity change, negative = inhibition": 11.3}
{"smiles": "CC(=O)c1c(N2CCOCC2)nc(=S)n(Cc2ccccc2)c1C", "Potency": "0.329 µM (active)"}
{"smiles": "NC(=O)COC(=O)c1ccc2c(c1)C(=O)N(Cc1ccco1)C2=O", "activity change, negative = inhibition": 18.5}
{"smiles": "O=C(Nc1ccccc1C(=O)NCCCn1ccnc1)c1ccc(Cl)cc1Cl", "activity change, negative = inhibition": -16.7}
{"smiles": "CC1=C(C(N)=O)C(c2ccc(F)cc2)n2nc(CCCO)nc2N1", "note": "(configuration not stated)", "activity change, negative = inhibition": 28.2}
{"smiles": "COc1ccc(N2CCN(C(=O)CNC(=O)c3ccc(C(C)(C)C)cc3)CC2)cc1", "Potency": "4.65 µM (active)"}
{"smiles": "COc1ccc(S(=O)(=O)N2CCC(C(=O)NCc3ccco3)CC2)cc1C", "Potency": "5.22 µM (active)"}
{"smiles": "O=C(COc1ccccc1O)NC1CCCC1", "activity change, negative = inhibition": -9.08}
{"smiles": "COc1ccccc1-c1nn(Cc2ccccc2)cc1C(=O)N1CCN(c2ncccn2)CC1", "Potency": "13.1 µM (active)"}
{"smiles": "Cc1cc(C(C)(C)C)n2nc(C)c(-c3ccccc3)c2n1", "activity change, negative = inhibition": -5.57}
{"smiles": "Cc1ccc(S(=O)(=O)N(CC(O)CN2C(=O)NC(C)(C)C2=O)c2cccc([N+](=O)[O-])c2)cc1", "note": "(configuration not stated)", "activity change, negative = inhibition": 3.55}
{"smiles": "Cc1ccc(S(=O)(=O)N(CC(=O)NCCSC2CCCCC2)c2ccccc2F)cc1", "Potency": "1.65 µM (active)"}
{"smiles": "COc1ccc(-c2onc3ccc(C(C)=O)cc23)cc1", "activity change, negative = inhibition": 25.1}
{"smiles": "CN(C)c1ccc(S(=O)(=O)NCC(=O)NCC2CCCCC2)cc1[N+](=O)[O-]", "activity change, negative = inhibition": 2.12}
{"smiles": "COc1ccc(NC(=O)CN(C)C(=O)Cc2coc3cc(C)c(C)cc23)cc1", "activity change, negative = inhibition": -1.57}
{"smiles": "Cc1cc(C)cc(NC(=S)NCCCN2CCOCC2)c1", "activity change, negative = inhibition": 2.48}
{"smiles": "CCOc1cc(C(C(=O)NCC2CCCO2)N(C(=O)Cn2nnc3ccccc32)c2cccc(OC)c2)ccc1O", "note": "(configuration not stated)", "activity change, negative = inhibition": -1.12}
{"smiles": "Cc1ccc(C)c(S(=O)(=O)N2CCN(C(=O)Nc3ccccc3)CC2)c1", "activity change, negative = inhibition": 37.2}
{"smiles": "O=C(O)Cc1csc(NC(=O)CSc2nnnn2-c2ccc(O)cc2)n1", "activity change, negative = inhibition": 19.6}
{"smiles": "COc1cc(/C=C2\\CCCc3c2nc2ccccc2c3C(=O)O)cc(Cl)c1O", "activity change, negative = inhibition": -4.48}
{"smiles": "Cc1cccc2cc(CN(Cc3cccs3)C(=S)NCc3ccco3)c(=O)[nH]c12", "activity change, negative = inhibition": -21.7}
{"smiles": "COc1ccc(NC(=O)/C(Cl)=C(/Cl)S(=O)Cc2ccc(C)cc2)cn1", "note": "(configuration not stated)", "activity change, negative = inhibition": 0}
